Compound activity deposited in PubChem BioAssay by National Center for Advancing Translational Sciences (NCATS).
The list is not random: actives were taken first. Their share in the collection is about 1.8%.
Pin1 inhibitor – human Pin1 inhibition. Q13526. Pin1 FP peptide displacement, HiFluor488, 10 min. Potency, µM (top dose mostly 115 µM), hits mostly inhibitors. 390,000 tested, 0.009% active; active means well fitted inhibition curve with a large enough effect in the polarisation, with a control signal flat, not every such curve was filed as active; inconclusive means small, poorly fitted or top-dose-only effect, or effect the other way, or a change in a side signal; inactive means no such curve, though single readings can be large or run the other way; the % refers to the polarisation
Target sequence (Q13526 whole entry, looked up): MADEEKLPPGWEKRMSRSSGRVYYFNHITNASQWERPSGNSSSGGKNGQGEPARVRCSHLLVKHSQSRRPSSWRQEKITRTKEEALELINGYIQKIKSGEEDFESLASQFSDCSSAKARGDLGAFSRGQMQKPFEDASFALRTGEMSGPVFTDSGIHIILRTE
GLP1R cytotox – cytotoxicity in counter-screen for GLP-1R inverse agonists | HEK293 cAMP-luciferase reporter cells, luminescence, 24 h | Potency, µM (series often up to 38.3 µM), usual class: inhibitors | 410,000 tested, 0.13% active;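 further: loss of luciferase light is scored as toxicity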
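A 23 nL compound transfer followed 12 hours of cell culture at 37 deg C; exposure then lasted 24 hr. Luciferase assay detection reagent was dispensed and plates read for luminescence after a 12 min room-temperature wait.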
GLP-1R agonist – activates the human GLP-1 receptor; HEK293 GLP-1R CRE-luciferase, luminescence, 4-6 h; cells express a hypersensitive GLP-1R form; AID 624172; P43220; Potency, µM (doses to about 45.6 µM), most hits filed as activators; 380,000 tested, 0.007% active
Target sequence (P43220 whole entry, looked up): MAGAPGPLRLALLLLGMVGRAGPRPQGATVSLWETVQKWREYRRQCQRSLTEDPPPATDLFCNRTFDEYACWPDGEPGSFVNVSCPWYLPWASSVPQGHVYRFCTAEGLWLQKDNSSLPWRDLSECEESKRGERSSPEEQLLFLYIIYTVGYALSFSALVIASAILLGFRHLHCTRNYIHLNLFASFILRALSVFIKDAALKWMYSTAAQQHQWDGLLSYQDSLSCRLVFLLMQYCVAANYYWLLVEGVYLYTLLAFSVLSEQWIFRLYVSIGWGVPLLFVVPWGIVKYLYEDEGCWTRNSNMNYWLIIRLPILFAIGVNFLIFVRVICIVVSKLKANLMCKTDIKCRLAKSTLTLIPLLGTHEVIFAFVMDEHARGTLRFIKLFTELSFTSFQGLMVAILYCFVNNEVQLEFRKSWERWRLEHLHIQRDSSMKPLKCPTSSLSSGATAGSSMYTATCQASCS
Tb PFK inh – T. brucei PFK enzyme inhibition; O15648; T. brucei PFK, ADP-Glo luminescence; Potency, µM (doses to about 57.5 µM), hits mostly inhibitors; 330,000 tested, 0.17% active; AID 485367; further: nearly all actives have a fitted effect of over 60% in size
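Activity is normalized to no-enzyme wells (full inhibition) and 1.25 nM enzyme wells (no inhibition). Reaction: 0.5 mM F6P, 0.1 mM ATP, 45 min RT, ADP-Glo luminescence; concentration-response curves fitted and classed by quality.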
PGK inhibitor – blocks T. brucei phosphoglycerate kinase | P07378 | PGK/GAPDH coupled, Kinase-Glo luminescence, 60 min | Potency, µM (top dose mostly 57.5 µM), usual class: inhibitors | 380,000 tested, 0.043% active | AID 602233; further: nearly all actives have a fitted effect of over 60% in size
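Luminescent ATP detection (Kinase-Glo Plus) follows a 60-minute room-temperature incubation, with wells lacking PGK as controls. Buffer: 100 mM TEA (pH 7.6), 5 mM MgCl2, 0.01% Tween-20. Coupling enzyme GAPDH (100 nM final) supplies unstable 1,3-BPG in-well.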
GLP1R inv ag – GLP-1 receptor (human) inverse agonism. HEK293 GLP-1R CRE-luciferase, luminescence, 24 h; GLP-1R form is constitutively active. Potency, µM (highest dose often 38.3 µM), usual class: inhibitors. P43220. AID 624417. 410,000 tested, 1.6% active; further: nearly all actives have a fitted effect of over 55% in size
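Inverse agonism was detected as reduced cAMP-driven luciferase luminescence after 24 h compound treatment. The cells were HEK293 clones expressing constitutively active human GLP-1R with the reporter. Reporter-only and GPR119 cell lines served as counterscreen controls.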
Large screens that a line does not name were inactive. Unless noted, the call rests on the fitted dose curve; in most records, active means well fitted curve in the direction sought with a large enough effect; inconclusive means small, poorly fitted or top-dose-only effect, or another doubt; inactive means no such curve, though single readings can be large; an effect the other way counts as inactive or inconclusive.

CCOc1ccccc1CN1CCN(Cc2cc3ccccc3[nH]2)CC1CCO (stereo not given)	GLP1R inv ag 10µM
Cc1nc2c(-c3ccc(Cl)cc3)cnn2c(N)c1-c1ccc(F)cc1	GLP1R inv ag inconclusive (no result: PGK inhibitor)
O=C1CCc2cc(S(=O)(=O)Nc3ccncc3)ccc2N1	none (no result: GLP1R cytotox, GLP-1R agonist, Tb PFK inh, PGK inhibitor, GLP1R inv ag)
Cc1ccc(NC(=O)CN2CCC(Cc3ccccc3)CC2)cc1S(=O)(=O)N(C)C	Pin1 inhibitor inconclusive, GLP1R inv ag 8.91µM
CCCCOC1CC(c2ccc(OCc3ccc(OC)cc3)c(OC)c2)N(C)O1 (stereo not given)	GLP1R inv ag 10µM
O=C(CNC(=O)c1ccc(-c2ccccc2)cc1)OC(C(=O)Nc1cc(C(F)(F)F)ccc1Cl)c1ccccc1 (stereo not given)	none (no result: GLP1R cytotox, GLP-1R agonist, Tb PFK inh, PGK inhibitor, GLP1R inv ag)
CC(=O)c1c(C)[nH]c(C(=O)Nc2ccc(C)c(S(=O)(=O)Nc3ccc(C)cc3C)c2)c1C	GLP1R cytotox inconclusive, GLP1R inv ag 2.5µM
O=C(Nc1ccc(Cl)c(S(=O)(=O)N2CCOCC2)c1)C1CCC1	none
N#Cc1ccc(S(=O)(=O)N2CCN(c3nc(-c4ccccc4)nc4ccccc34)CC2)cc1	none (no result: GLP1R cytotox, GLP-1R agonist, Tb PFK inh, PGK inhibitor, GLP1R inv ag)
COc1ccc(N2CCN(C(=O)C3CCN(S(=O)(=O)Cc4ccccc4)CC3)CC2)cc1	none (no result: GLP-1R agonist, Tb PFK inh)
O=C(O)c1ccc(-c2ccc(/C=c3/sc4nc5ccccc5n4c3=O)o2)cc1Cl	Pin1 inhibitor inconclusive, PGK inhibitor 10µM
CSc1ccc(/C=C/C(=O)c2ccc(NC(=O)C(C)C)cc2)cc1	GLP1R cytotox inconclusive, GLP1R inv ag 10µM
COc1ccc(/C=N/NC(=O)c2[nH]c3ccc(Br)cc3c2-c2ccccc2)cc1	GLP1R cytotox inconclusive, GLP-1R agonist inconclusive
CC(C)CCOc1ccc(C(=O)NCC(c2ccco2)N(C)C)cc1 (stereo not given)	GLP1R inv ag 7.9µM
COc1ncccc1C(=O)NC1CCCc2c1cnn2-c1cc(C)cc(C)c1 (stereo not given)	GLP-1R agonist inconclusive
CCOC(=O)c1cc(-c2ccccc2)n(CCCC(=O)Nc2ccc(CC)cc2)c1C	GLP1R inv ag 10µM (no result: GLP-1R agonist, Tb PFK inh)
COc1ccc2c(c1)c(CC(=O)Nc1cccc(F)c1C)c(C)n2C(=O)c1ccc(Cl)cc1	none (no result: GLP-1R agonist, Tb PFK inh)
O=C(Nc1sc2c(c1C(=O)NCc1cccnc1)CCCC2)c1ccco1	none
CN1CCCC(C)(C(=O)Nc2cccc(Oc3ccccc3)c2)C1 (stereo not given)	GLP1R inv ag 12.6µM (no result: Pin1 inhibitor, Tb PFK inh, PGK inhibitor)
O=C(c1cc2cc(Cl)ccc2[nH]1)N1CCN(Cc2ccc3c(c2)OCO3)CC1	GLP1R inv ag 11.2µM
CCCCCCC(O)(c1ccccc1)C(CN1CCOCC1)c1ccccc1 (stereo not given)	GLP1R cytotox inconclusive, GLP1R inv ag 3.55µM
COc1ccc(NC(=O)c2cccnc2Nc2ccc(OC)cc2)cc1	GLP1R inv ag 10µM
COc1cccc(CN2CCC2(C)C(=O)Nc2cccc(Oc3ccccc3)c2)c1F (stereo not given)	GLP1R cytotox inconclusive, GLP1R inv ag 3.16µM (no result: Pin1 inhibitor, Tb PFK inh, PGK inhibitor)
CC(C)Cn1c(N)c(C(=O)COC(=O)c2ccc(Br)cc2)c(=O)n(C)c1=O	GLP1R inv ag 10µM
O=C(O)c1ccccc1-c1ccccc1C(=O)NNc1ccccc1	GLP1R inv ag 2.24µM
Cc1csc(=O)n1CCC(=O)OCC(=O)c1c(N)n(CC(C)C)c(=O)n(C)c1=O	none
CCNC(=S)N(CCc1c(C)[nH]c2ccc(Cl)cc12)Cc1ccco1	GLP1R cytotox inconclusive, GLP1R inv ag inconclusive
CN1CCN(C(=O)c2ccccc2N(Cc2ccccc2)S(=O)(=O)c2ccccc2)CC1	GLP1R inv ag inconclusive
CN(C)c1ccc(CNC(=O)CCNS(=O)(=O)c2cc(Br)cnc2N)cc1	GLP1R inv ag 4.47µM
COc1ccc(NC(=O)c2cc3n(n2)C(C(F)(F)F)CC(c2ccco2)N3)cc1 (stereo not given)	Pin1 inhibitor inconclusive
Cc1ccc(C2(C)NC(=O)N(CC(=O)Nc3ccc(Cl)c(S(=O)(=O)N4CCCCC4)c3)C2=O)cc1 (stereo not given)	GLP1R inv ag 10µM
CC(C)(C)c1ccc(C(=O)NNc2cc(N3CCCCC3)nc(N3CCCCC3)n2)cc1	GLP1R cytotox inconclusive, GLP1R inv ag 3.2µM
CCN(CC)CCCNC(=O)c1cc2c(-c3ccc(Cl)cc3)nn(C)c2s1	GLP1R cytotox inconclusive, GLP1R inv ag 3.5µM
COc1ccc(C(=O)N(Cc2ccccc2)Cc2ccccc2)cc1COc1ccc(NC(C)=O)cc1	none (no result: GLP1R cytotox, GLP-1R agonist, Tb PFK inh, PGK inhibitor, GLP1R inv ag)
O=[N+]([O-])c1ccc(O)c(/C=N/NC(=S)Nc2ccc(Cl)cc2Cl)c1	GLP1R inv ag 2µM
CCc1ccccc1Nc1nn2c(=O)c3ccc(C(=O)NCCc4ccccc4)cc3nc2s1	none (no result: Tb PFK inh)
CN(C)c1ccc(/C=C/c2ccc3c4ccccc4ccc3[n+]2-c2ccccc2)cc1	GLP1R cytotox 7.9µM, PGK inhibitor inconclusive, GLP1R inv ag inconclusive
CC(C)(C)n1nnnc1C(c1cccs1)N1CCCc2ccccc21 (stereo not given)	GLP1R inv ag 11.2µM (no result: Tb PFK inh)
Fc1ccccc1/C=N/Nc1ncnc2ccccc12	GLP1R cytotox inconclusive, GLP1R inv ag inconclusive
COc1ccc(OCC(=O)OCc2cc(=O)n3nc(C4CC4)sc3n2)cc1	none (no result: GLP-1R agonist, Tb PFK inh)
Cc1ccccc1Nc1c(-c2c(F)cccc2Cl)nc2ccc(Br)cn12	none (no result: GLP-1R agonist, Tb PFK inh)
COc1ccc(NC(=O)CN(Cc2ccccc2)S(=O)(=O)c2ccc(C)cc2)cc1Cl	GLP1R inv ag 10µM (no result: GLP-1R agonist, Tb PFK inh)
CCCCCCc1cc2cc(S(=O)(=O)c3ccc(Cl)cc3)c(=O)oc2cc1O	GLP1R inv ag inconclusive
CCCCNC(=O)c1nn(-c2ccc(CC)cc2)nc1CO	none (no result: GLP-1R agonist, Tb PFK inh)
Cc1cc(C)c(NC(=O)CNC(=O)CN(C)Cc2ccc(Br)s2)c(C)c1	GLP1R inv ag 6.31µM
CCOC(=O)c1cnn(-c2ccc(Cl)cc2)c1C1CCN(C(=O)OC(C)(C)C)CC1	GLP1R inv ag 10µM
Cc1nc2c(-c3ccc(F)cc3)cnn2c(N)c1-c1ccccc1	GLP1R inv ag 0.89µM
CC(O)CNCCCOc1ccc(Cl)cc1C(C)(C)C (stereo not given)	GLP1R cytotox inconclusive, GLP1R inv ag 1.6µM
CC[C@@H](C)[C@H](CN[C@H](CNC)C(C)C)NC[C@@H](C)c1ccc(CC(C)C)cc1	GLP1R cytotox 11µM, GLP1R inv ag inconclusive
